Design in all cases: scale not given: direction of the effect not stated beside the values
Assay [1] concerns the target Protein translocase subunit SecA (Escherichia coli (strain K12)) (UniProt P10408). As to the kind of experiment: Assay to Identify E. coli SecA ATPase Inhibitors. The format is functional. The following applies: 30 µM.
Assay [2] concerns the target T1, Ubiquitin-activating enzyme e1, putative (Leishmania donovani (strain BPK282A1)) (UniProt E9BSI1).
T1 sequence (whole entry): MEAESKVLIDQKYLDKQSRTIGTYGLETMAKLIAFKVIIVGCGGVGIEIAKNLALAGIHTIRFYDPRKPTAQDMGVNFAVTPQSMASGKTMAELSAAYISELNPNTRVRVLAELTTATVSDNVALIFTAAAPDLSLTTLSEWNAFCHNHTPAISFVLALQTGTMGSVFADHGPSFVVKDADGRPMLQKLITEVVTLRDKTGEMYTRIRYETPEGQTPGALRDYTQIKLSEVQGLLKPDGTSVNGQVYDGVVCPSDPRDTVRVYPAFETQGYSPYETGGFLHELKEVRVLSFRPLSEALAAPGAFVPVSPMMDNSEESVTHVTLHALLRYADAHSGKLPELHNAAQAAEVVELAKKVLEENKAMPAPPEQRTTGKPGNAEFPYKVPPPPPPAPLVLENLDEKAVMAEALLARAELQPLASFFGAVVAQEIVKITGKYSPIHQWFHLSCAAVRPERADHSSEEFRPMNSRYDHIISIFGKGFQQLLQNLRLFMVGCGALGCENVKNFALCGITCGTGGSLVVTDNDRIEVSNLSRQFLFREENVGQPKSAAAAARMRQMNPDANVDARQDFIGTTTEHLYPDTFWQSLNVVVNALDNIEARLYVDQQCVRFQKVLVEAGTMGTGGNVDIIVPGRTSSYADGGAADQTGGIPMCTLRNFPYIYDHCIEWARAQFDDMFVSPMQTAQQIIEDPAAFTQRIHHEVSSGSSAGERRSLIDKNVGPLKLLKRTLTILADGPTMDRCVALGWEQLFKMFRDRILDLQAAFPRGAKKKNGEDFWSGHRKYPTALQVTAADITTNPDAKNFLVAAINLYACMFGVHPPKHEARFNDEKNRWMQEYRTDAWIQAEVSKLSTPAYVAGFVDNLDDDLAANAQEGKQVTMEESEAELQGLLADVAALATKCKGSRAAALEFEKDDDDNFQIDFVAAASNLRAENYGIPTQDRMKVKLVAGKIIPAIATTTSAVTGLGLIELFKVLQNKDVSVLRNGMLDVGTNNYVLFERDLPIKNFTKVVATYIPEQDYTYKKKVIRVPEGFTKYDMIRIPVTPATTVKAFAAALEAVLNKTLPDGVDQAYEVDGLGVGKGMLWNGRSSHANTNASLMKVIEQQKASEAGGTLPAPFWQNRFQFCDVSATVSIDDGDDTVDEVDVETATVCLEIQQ
As to the kind of experiment: Leishmania donovani Ubiquitin Activating Enzyme (LdE1). The settings on record: 30 µM. The format is functional.

The target in assay [3] is AMP-activated protein kinase, AMPK (Homo sapiens) (UniProt P54646+O43741+P54619+Q9UGJ0+Q9Y478+Q13131+Q9UGI9). In words: AMP-dependent Kinase enzyme assay. An in vitro enzyme assay that detects ADP turnover that is directly proportional to AMPK activity. This uses naive AMPK that is activated during the assay with MK-8722. The format is functional. The following applies: 30 µM.

Assay [4] deals with Sialic acid-binding Ig-like lectin 9 (Homo sapiens) (UniProt Q9Y336). As to the kind of experiment: Hs-Siglec9 ALPHAscreen SOP 20170721. The settings on record: 10 µM.
The subject of assay [5] is Trypanosoma cruzi. As to the kind of experiment: Trypanosoma cruzi phosphomannomutase and mannose-1-phosphate guanylyltransferase assay. The format is functional. The following applies: 10 µM.
In assay [6] the target is T2, Arginase-2, mitochondrial (Homo sapiens) (UniProt P78540).
T2 sequence (whole entry): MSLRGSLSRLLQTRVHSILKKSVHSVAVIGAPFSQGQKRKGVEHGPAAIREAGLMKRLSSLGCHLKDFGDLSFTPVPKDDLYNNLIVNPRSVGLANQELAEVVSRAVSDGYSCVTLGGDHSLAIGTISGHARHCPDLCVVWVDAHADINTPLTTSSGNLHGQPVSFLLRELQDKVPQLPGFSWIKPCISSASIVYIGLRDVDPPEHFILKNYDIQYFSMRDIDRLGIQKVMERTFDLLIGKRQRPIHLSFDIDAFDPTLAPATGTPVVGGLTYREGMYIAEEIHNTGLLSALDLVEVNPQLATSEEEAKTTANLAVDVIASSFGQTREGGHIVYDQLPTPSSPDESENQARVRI
In words: in vitro enzyme assay to detect the production of urea directly proportional to the activity of Arginase II. Note: in the data most compounds retested in dose-response had high values. The format is functional. The settings on record: 33.3 µM.

The target in assay [7] is T3, Proteasome subunit beta (Trypanosoma cruzi) (UniProt O96673).
T3 sequence (whole entry): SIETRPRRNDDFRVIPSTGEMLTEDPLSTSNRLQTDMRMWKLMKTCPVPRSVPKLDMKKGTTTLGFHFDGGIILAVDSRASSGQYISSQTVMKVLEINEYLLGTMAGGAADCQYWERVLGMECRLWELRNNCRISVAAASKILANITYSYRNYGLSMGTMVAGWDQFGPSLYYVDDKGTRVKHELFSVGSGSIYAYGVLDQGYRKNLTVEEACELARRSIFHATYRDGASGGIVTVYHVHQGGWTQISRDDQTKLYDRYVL
As to the kind of experiment: Trypanosoma cruzi proteasome chymotrypsin-like activity (TcProtChymo) assay. Note: in the data most compounds retested in dose-response had high values. The format is functional. The settings on record: 9.37 µM.

The species named for assay [8] is Homo sapiens. In words: To identify inhibition of the IFN signalling (Jak-Stat) pathway via expression of an eGFP reporter gene under the control of an IFN-stimulated response element (ISRE) containing MxA promoter. The format is functional. The settings on record: 30 µM.
Assay [9] deals with T4, Tyrosyl-tRNA synthetase, putative (Trypanosoma cruzi (strain CL Brener)) (UniProt Q4DSP6).
T4 sequence (whole entry): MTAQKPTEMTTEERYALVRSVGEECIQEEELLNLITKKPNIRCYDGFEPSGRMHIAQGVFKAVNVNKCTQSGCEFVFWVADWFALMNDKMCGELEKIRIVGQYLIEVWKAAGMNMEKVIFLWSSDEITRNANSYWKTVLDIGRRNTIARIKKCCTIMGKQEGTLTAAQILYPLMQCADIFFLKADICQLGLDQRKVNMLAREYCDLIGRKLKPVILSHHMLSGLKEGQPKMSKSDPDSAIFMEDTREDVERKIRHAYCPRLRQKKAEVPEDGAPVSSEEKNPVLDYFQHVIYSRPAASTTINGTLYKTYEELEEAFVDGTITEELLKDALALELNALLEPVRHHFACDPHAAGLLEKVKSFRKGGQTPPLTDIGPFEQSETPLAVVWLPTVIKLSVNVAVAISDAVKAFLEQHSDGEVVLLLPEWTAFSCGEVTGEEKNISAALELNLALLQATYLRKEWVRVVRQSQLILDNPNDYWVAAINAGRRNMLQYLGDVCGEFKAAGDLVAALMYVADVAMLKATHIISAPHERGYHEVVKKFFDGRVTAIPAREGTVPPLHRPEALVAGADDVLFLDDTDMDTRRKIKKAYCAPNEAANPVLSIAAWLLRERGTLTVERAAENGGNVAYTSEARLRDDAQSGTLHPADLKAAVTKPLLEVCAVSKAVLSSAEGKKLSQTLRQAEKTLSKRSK
As to the kind of experiment: Trypanosoma cruzi tyrosyl tRNA synthetase (TcYRS) _High Tyrosine SOP. Note: in the data most compounds retested in dose-response had high values. The format is functional. The following applies: 30 µM.

Assay [10] deals with T4, Tyrosyl-tRNA synthetase, putative (Trypanosoma cruzi (strain CL Brener)). In words: Trypanosoma cruzi tyrosyl tRNA synthetase (TcYRS) SOP. It counts as functional. The following applies: 30 µM.
Assay [11] deals with Chromo domain-containing protein 1 (Saccharomyces cerevisiae (strain ATCC 204508 / S288c) (Baker's yeast)) (UniProt P32657). As to the kind of experiment: ScCHD-1 Enzyme Inhibition Assay. Note: in the data most compounds retested in dose-response had high values. The settings on record: 30 µM. The format is functional.

For eight compounds, Percent Effect results are on record in ChEMBL document CHEMBL3988442, “University of Dundee, Small-Polar-MMV Screening Library” (2021).

For some of these results: Entries with a potency or affinity are not part of this list.

Sequence of Protein translocase subunit SecA (Escherichia coli (strain K12)) (P10408 whole entry): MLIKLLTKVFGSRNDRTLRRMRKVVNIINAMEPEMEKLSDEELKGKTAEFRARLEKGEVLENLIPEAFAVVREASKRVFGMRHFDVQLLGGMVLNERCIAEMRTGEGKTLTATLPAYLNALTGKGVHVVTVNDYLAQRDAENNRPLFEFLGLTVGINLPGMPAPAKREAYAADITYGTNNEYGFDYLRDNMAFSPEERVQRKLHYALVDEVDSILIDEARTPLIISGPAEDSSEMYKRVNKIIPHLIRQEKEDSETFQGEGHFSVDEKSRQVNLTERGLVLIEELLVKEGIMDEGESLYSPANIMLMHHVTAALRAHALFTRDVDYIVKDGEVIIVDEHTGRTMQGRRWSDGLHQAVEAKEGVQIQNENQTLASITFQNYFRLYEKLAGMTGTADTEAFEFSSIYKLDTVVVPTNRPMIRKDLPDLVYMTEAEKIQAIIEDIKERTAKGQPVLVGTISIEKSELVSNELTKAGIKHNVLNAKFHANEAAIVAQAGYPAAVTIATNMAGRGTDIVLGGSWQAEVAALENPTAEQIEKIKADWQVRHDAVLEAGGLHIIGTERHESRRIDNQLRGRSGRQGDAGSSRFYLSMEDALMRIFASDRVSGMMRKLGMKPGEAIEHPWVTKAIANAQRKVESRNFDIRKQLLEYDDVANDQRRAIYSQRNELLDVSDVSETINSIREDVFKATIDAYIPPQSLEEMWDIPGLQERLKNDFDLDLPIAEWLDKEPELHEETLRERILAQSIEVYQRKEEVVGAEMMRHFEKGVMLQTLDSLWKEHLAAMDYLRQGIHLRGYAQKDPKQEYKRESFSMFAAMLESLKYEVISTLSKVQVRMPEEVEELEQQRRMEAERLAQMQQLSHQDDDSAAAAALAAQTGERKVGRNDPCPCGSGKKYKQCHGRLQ
Sequence of Chromo domain-containing protein 1 (Saccharomyces cerevisiae (strain ATCC 204508 / S288c) (Baker's yeast)) (P32657 whole entry, the tested form may be a part): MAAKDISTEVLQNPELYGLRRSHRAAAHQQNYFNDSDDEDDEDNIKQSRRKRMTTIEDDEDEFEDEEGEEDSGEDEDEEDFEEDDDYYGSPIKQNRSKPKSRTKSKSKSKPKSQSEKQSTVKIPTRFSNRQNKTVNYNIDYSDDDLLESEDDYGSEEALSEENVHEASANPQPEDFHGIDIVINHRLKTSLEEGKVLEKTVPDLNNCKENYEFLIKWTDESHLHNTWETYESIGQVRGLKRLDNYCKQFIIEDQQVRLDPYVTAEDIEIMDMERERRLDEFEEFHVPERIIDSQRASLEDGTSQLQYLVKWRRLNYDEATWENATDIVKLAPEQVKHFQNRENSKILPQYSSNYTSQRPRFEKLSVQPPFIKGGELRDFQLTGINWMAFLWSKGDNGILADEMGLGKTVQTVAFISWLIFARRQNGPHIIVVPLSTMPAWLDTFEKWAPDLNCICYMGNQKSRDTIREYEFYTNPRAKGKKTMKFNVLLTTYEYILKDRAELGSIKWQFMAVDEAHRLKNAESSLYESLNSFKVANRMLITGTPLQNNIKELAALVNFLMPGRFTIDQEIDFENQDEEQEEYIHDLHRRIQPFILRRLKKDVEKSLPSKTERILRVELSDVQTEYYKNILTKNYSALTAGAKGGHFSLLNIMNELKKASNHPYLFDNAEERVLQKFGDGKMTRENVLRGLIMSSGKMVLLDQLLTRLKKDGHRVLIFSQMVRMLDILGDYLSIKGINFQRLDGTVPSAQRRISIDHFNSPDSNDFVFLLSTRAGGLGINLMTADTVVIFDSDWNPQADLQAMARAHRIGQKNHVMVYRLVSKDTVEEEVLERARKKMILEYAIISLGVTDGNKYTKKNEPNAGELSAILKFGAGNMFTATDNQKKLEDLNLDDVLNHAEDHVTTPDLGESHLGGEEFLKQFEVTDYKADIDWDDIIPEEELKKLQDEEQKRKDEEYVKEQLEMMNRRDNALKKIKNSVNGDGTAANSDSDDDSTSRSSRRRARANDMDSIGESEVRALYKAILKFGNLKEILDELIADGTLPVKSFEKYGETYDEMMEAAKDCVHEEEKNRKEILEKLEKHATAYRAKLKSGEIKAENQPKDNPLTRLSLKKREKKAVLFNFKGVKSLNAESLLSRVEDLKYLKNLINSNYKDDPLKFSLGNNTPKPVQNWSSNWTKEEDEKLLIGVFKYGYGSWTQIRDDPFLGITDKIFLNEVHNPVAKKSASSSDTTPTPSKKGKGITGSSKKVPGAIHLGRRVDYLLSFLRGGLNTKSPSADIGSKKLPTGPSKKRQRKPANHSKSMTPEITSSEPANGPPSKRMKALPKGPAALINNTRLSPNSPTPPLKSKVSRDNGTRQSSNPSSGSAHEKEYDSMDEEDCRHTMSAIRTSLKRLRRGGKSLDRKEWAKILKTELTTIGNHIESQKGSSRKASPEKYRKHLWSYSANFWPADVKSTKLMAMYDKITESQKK
Sequence of Sialic acid-binding Ig-like lectin 9 (Homo sapiens) (Q9Y336 whole entry): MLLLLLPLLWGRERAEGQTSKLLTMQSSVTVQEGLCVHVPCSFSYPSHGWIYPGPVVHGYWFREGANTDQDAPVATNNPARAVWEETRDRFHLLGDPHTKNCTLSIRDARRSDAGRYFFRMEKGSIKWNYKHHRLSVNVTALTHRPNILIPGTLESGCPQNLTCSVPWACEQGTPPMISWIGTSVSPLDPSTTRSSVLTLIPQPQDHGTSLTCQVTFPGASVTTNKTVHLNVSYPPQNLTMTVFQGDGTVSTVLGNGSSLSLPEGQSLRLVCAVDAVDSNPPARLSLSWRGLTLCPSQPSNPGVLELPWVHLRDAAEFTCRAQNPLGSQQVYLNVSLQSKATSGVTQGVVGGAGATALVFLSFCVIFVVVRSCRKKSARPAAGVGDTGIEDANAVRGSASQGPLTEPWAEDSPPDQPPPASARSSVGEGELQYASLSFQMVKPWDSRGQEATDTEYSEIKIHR

`COc1cccn(CC(=O)N(C)CCOc2cc(C)cc(C)c2)c1=O`: the Percent Effect is -5.42% in [1]; 8.22% in assay [2]; -63.8% in assay [3]; 11.9% in assay [4]; 2.98% in assay [5]; -12.8% in assay [6]. The Percent Effect is 15.2% in [7]; -0.398% in [8]; -2.08% in assay [9]; 3.7% in assay [10]; -0.823% in assay [11].
Consider `CCN(Cc1ccco1)C(=O)NCc1nnc2n1CCC2`, for which the Percent Effect was -1.4% in assay [1]; 10.8% in assay [2]; -2.71% in assay [3]; 1.38% in assay [4]; -1.35% in [5]; 3.81% in assay [6]. Besides, the Percent Effect in assay [7] was 20.5%; in assay [8] it was 0.671%; in assay [9], 6.88%; in assay [10], 14.6%; in [11] it was -1.97%.
Turning to `COCCO[C@@H]1C[C@H]2CN(C(=O)c3cnccn3)CCN2C1`, the Percent Effect is -2.84% in assay [1]; 5.33% in [2]; -0.698% in assay [3]; 4.55% in assay [4]; -0.965% in [5]; -39.6% in assay [6]. Besides, the Percent Effect in assay [7] is 4.79%; in assay [8] it was -8.37%; in [9], 0%; in assay [10] it was -15%; in assay [11] it was -3.81%.
On to `CC(C)N1CCC(NCc2cccnc2N(C)C)CC1`, for which the Percent Effect is -6.06% in assay [1]; 5.33% in assay [2]; -3.18% in [3]; 0.114% in assay [4]; 0.487% in [5]; 2.6% in assay [6]. Also, the Percent Effect in assay [7] was 7.15%; in assay [8], 0.898%; in assay [9] it was -0.546%; in assay [10] it was 8.64%; in assay [11] it was -4.8%.
For the compound `COc1ccc(CNC(C)c2cccc(Cl)c2)c(OC)c1OC` (stereo not drawn), the Percent Effect in assay [1] was -1.96%; in assay [2], 10.7%; in assay [3], -5.69%; in [4], 5.99%; in assay [5] it was 6.52%; in assay [6], 4.69%. The Percent Effect was 5.58% in assay [7]; 16.5% in assay [8]; 0.546% in assay [9]; 6.17% in assay [10]; -1.65% in assay [11].
In the case of `COc1c(CNC2CCCc3ccccc32)c(C(C)C)nn1C` (stereo not drawn), the Percent Effect in [1] was -5.37%; in [2], 21.6%; in assay [3], -16.6%; in assay [4], 17.5%; in assay [5] it was 7.71%; in [6] it was -5.73%. Moreover, the Percent Effect in [7] is 3.59%; in assay [8], 6.78%; in assay [9] it was 4.95%; in assay [10] it was 18.3%; in assay [11], -4.82%.
Consider `c1cncc(OCC2CN(Cc3ccco3)Cc3nccn3C2)c1` (stereo not drawn), for which the Percent Effect is -1.62% in [1]; 21.9% in assay [2]; -8.03% in assay [3]; 11.2% in assay [4]; 4.17% in assay [5]; 0% in [6]. For the same compound, the Percent Effect in assay [7] was 16%; in assay [8], 6.3%; in [9], 10.4%; in [10], 23.5%; in [11], -9.31%.
`CC(=O)N1CCC(Oc2ccc(C#N)cn2)CC1`: the Percent Effect is -4.01% in assay [1]; 8.22% in [2]; 1.71% in assay [3]; 12.9% in assay [4]; 2.94% in assay [5]; 7.27% in [6]. For the same compound, the Percent Effect is 4.44% in assay [7]; 11.1% in assay [8]; 4.3% in assay [9]; 12.5% in assay [10]; -5.65% in [11].
